Results as given in PubChem BioAssay (Tox21).
Active and inactive are the calls of the source. A call without a number means that no potency is given here. Calls follow the shape of the full dose curve.

Each molecule was assayed against Acetylcholinesterase (Homo sapiens) (UniProt P22303) (assay: Acetylcholinesterase (AChE) small molecule antagonists: enzyme-based qHTS assay (AID 1347397; also: nearly all actives have a fitted effect of over 55% in size)). Details: Potency: AChE enzyme activity inhibition; outcome: AChE enzyme activity inhibition; series mostly up to 115 µM.
Acetylcholinesterase (Homo sapiens), sequence (P22303 whole entry, looked up): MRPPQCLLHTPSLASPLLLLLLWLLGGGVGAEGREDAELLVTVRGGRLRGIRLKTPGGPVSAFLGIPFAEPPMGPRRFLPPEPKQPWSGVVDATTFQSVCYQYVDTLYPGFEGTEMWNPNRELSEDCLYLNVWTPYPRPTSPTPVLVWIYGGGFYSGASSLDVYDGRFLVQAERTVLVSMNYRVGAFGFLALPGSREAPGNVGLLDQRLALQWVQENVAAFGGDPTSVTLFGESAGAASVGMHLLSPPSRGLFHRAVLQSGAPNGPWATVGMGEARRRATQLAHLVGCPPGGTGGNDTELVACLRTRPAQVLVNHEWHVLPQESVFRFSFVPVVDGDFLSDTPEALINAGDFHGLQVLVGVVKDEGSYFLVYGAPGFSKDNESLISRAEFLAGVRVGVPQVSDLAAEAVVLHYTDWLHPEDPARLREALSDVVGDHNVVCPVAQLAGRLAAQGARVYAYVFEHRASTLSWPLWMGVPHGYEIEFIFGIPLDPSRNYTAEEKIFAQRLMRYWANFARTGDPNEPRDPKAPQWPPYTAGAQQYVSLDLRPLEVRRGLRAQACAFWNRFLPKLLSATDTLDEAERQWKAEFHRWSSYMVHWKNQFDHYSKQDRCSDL
Outline: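 Human recombinant acetylcholinesterase; substrate acetylthiocholine; thiocholine quantified with DTNB (colorimetric). Compound preincubation 30 min RT; reaction 10 min RT.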
For Oc1cc2c(cc1O)[C@H]1c3ccc(O)c(O)c3OC[C@@]1(O)C2, the Potency was “inactive”. O=C(CCN1CCC(c2ccccc2)C1)c1ccc2c(c1)OCCO2 (stereo not given) was tested, and the Potency was “inactive”. With CCCCN(CCCC)CC(O)c1cc(Cl)cc2c1-c1ccc(Cl)cc1/C2=C/c1ccc(Cl)cc1 (stereo not given) the Potency was “inactive”. NC(=O)n1c(O)c(C(=O)c2cccs2)c2cc(Cl)ccc21 was tested, and the Potency was “inactive”. CN(C)CC/C=C1\c2ccccc2Sc2ccc(Cl)cc21 was tested, and the Potency was “inactive”.

Each molecule was assayed against Acetylcholinesterase (Homo sapiens) (UniProt P22303) (assay: Acetylcholinesterase (AChE) small molecule antagonists: enzyme-based qHTS assay with human liver microsomes (AID 1347399; also: nearly all actives have a fitted effect of over 60% in size)). Details: Potency: qHTS inhibition; outcome: qHTS inhibition; series mostly up to 115 µM.
Outline: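 Recombinant human AChE (50 mU/mL in the enzyme mix) and human liver microsomes (0.25 mg/mL final) were preincubated with compound and NADPH (0.25 mg/mL final) for 30 min at 37 C. Acetylthiocholine/DTNB was then added; thiocholine was read colorimetrically after 10 min at room temperature.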
For Oc1ccc(Cl)cc1C1CCCC1, the Potency was “inactive”. CC1(C)CCC(C)(C)c2cc(NC(=O)c3ccc(C(=O)O)cc3)ccc21 was tested, and the Potency was “inactive”. In the case of CC[N+](C)(CC)CCOC(=O)C1c2ccccc2Oc2ccccc21, the Potency is reported as “inactive”. In the case of CCCOC(C(=O)OC1CCN(C)CC1)(c1ccccc1)c1ccccc1, the Potency is reported as “inactive”. CCCCCCCCCCCCCCN(CCO)CCO was tested, and the Potency was “inactive”. For O=C(CC(=O)C(F)(F)F)c1ccccc1, the Potency was “inactive”. With CCC(=O)OCc1ccc(OC)cc1 the Potency was “inactive”. For CN(C)CCN(Cc1ccccc1)c1ccccn1, the Potency was “inactive”. CN(C)CCOC(c1ccc(Cl)cc1)c1ccccn1 (stereo not given) was tested, and the Potency was “inactive”. With O[C@@H](CNC[C@H](O)[C@H]1CCc2cc(F)ccc2O1)[C@@H]1CCc2cc(F)ccc2O1 the Potency was “inactive”. COc1ccccc1N=Nc1c(S(=O)(=O)O)cc2cc(S(=O)(=O)O)cc(NC(C)=O)c2c1O was tested, and the Potency was “inactive”. With CN1CCN(CCC(=O)N2c3ccccc3Sc3ccc(C(F)(F)F)cc32)CC1 the Potency was “inactive”. CC(=O)OCC1=C(C(=O)O)N2C(=O)[C@@H](NC(=O)Cc3cccs3)[C@H]2SC1 was tested, and the Potency was “inactive”. In the case of C[C@@H](CN(C)C)CN1c2ccccc2Sc2ccccc21, the Potency is reported as “inactive”. In the case of CN(C)CCOC1=Cc2ccccc2Sc2ccc(Cl)cc21, the Potency is reported as “inactive”. C(/C=C/C=C/Nc1ccccc1)=Nc1ccccc1 was tested, and the Potency was “inactive”. With Nc1nc2ccccc2n1Cc1ccc(F)cc1 the Potency was “inactive”. O=C(CN1CCN(Cc2ccc3c(c2)OCO3)CC1)N1c2ccccc2Sc2ccccc21 was tested, and the Potency was “inactive”. In the case of CCOc1cc(N)c(Cl)cc1C(=O)NCC1CN(Cc2ccc(F)cc2)CCO1 (stereo not given), the Potency is reported as “inactive”. With c1ccc([C@H]2CN3CCSC3=N2)cc1 the outcome was “inactive”. CCOc1ccc(C(=O)OCCN(CC)CC)cc1 was tested, and the Potency was “inactive”. In the case of CC(CN)CC(C)(C)CCN (stereo not given), the Potency is reported as “inactive”. For Cc1cc(CCN2CCN(c3nsc4ccccc34)CC2)cc2c1NC(=O)CC2(C)C, the outcome was “inactive”. CCCCCCCCCCCCCCCC[N+](C)(C)CCN(Cc1ccc(OC)cc1)c1ncccn1 was tested, and the Potency was “inactive”. In the case of Cc1ccccc1C(=O)O, the Potency is reported as “inactive”. In the case of CCO[C@@H]1O[C@H](C(COCc2ccccc2)OCc2ccccc2)[C@H](OCc2ccccc2)[C@H]1O (stereo not given in full), the Potency is reported as “inactive”. In the case of O=C(/C=C/c1ccccc1)NCCO, the Potency is reported as “inactive”. For Nc1cc(C(Cl)=C(Cl)Cl)c(S(N)(=O)=O)cc1S(N)(=O)=O, the Potency was “inactive”. In the case of Cc1c(N)cccc1Cl, the Potency is reported as “inactive”. CNC(=O)c1c(I)c(NC(C)=O)c(I)c(C(=O)O)c1I was tested, and the Potency was “inactive”. For O=c1c(O)c(-c2ccc(O)cc2O)oc2cc(O)cc(O)c12, the Potency was “inactive”. With O=C(O)c1cc(O)c2ccccc2c1O the Potency was “inactive”. For C/C(=N/NC(=O)c1ccncc1)C(=O)O, the Potency was “inactive”. In the case of Oc1ccc(C2(c3ccc(O)cc3)CC3CC2C2CCCC32)cc1 (stereo not given), the Potency is reported as “inactive”. With c1ccc(C(O[C@H]2CCCN(CCc3ccc4c(c3)OCO4)C2)c2ccccc2)cc1 the Potency was “inactive”. For Oc1cc2c(cc1O)[C@H]1c3ccc(O)c(O)c3OC[C@@]1(O)C2, the Potency was “inactive”. With O=C(CCN1CCC(c2ccccc2)C1)c1ccc2c(c1)OCCO2 (stereo not given) the Potency was “inactive”. In the case of CCCCN(CCCC)CC(O)c1cc(Cl)cc2c1-c1ccc(Cl)cc1/C2=C/c1ccc(Cl)cc1 (stereo not given), the Potency is reported as “inactive”. NC(=O)n1c(O)c(C(=O)c2cccs2)c2cc(Cl)ccc21 was tested, and the Potency was “inactive”. With CN(C)CC/C=C1\c2ccccc2Sc2ccc(Cl)cc21 the Potency was “inactive”.
